# Compounds with a hit are over-represented: about 1.8% of the library has one in this group of screens.
# GSIS activator = GLuc luminescence reporter in INS-1E cells, primary screen for activators of glucose-dependent secretion of insulin; INS-1E GLuc reporter insulin secretion, 2-3 h; activation, % at 16.6 µM; 0.61% of 370,000 active; AID 743287;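 active means lowest replicate activation of at least 40%, so every replicate reaches that level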;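 further: 0% = median of neutral control wells and 100% = median of IBMX positive control wells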
# RAD54 inh = blocks human RAD54 Holliday junction branch migration; FAM/BHQ fluorescence; inhibition, % at 10.4 µM; 0.14% of 360,000 active; AID 602329;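 active means mean normalized replicate activity at least 40 and at least half of replicates scoring 40 or more; inconclusive means only one of the two criteria met; inactive means mean below 40 and under half of replicates reaching 40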;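 further: 0% = median of neutral control wells and 100% = median of positive control wells; inhibitors cause a drop in the FAM fluorescence signal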
# RAD52 anneal inh = RAD52 (human) annealing inhibition; P43351; recombinant RAD52 DNA annealing, FRET fluorescence; inhibition, % at 18.7 µM; 0.46% of 360,000 active; AID 651710;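 active means every replicate showing at least 50% inhibition; inconclusive means mean inhibition at least 50% but not in every replicate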
# Target sequence (P43351 whole entry, looked up): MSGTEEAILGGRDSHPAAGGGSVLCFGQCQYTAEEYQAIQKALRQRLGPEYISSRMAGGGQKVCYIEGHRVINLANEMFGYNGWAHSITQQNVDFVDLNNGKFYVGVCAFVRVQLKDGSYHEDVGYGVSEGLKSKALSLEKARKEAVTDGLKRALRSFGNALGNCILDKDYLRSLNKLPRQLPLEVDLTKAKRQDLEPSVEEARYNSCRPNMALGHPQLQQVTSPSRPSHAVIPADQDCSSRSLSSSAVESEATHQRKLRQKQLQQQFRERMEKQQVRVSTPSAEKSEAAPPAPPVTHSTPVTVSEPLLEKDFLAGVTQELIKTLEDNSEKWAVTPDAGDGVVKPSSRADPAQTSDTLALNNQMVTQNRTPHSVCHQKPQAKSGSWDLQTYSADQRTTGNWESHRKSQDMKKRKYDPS
# F508del corr = correctors of CFTR F508del function in bronchial epithelial cells; CFBE cells, YFP halide quenching; stimulated with forskolin plus potentiator P3; % fluorescence drop versus neutral controls; 0.36% of 350,000 active; activity (quench increase), % at 7.58 µM;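 active means mean added fluorescence quench of at least 8% versus neutral control, with both replicates also reaching 8%; inconclusive means only one of the mean or replicate conditions met; inactive means mean below 8% and not both replicates reaching 8%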;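 further: cells transiently co-express mutant CFTR-F508del with the halide-sensitive YFP; corrector assay measuring rescue of mutant channel to the surface after 24 h compound exposure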
# LGR2 inh = inhibitors of bursicon-induced Drosophila LGR2 receptor cAMP signaling. inhibition, % at 9.99 µM. AID 720647. HEK293 LGR2, CRE-luciferase, bursicon-stimulated, 4 h. 0.35% of 380,000 active;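 active means drop in luminescence signal, shown as inhibition above about 50% in the replicate tests, limit read from the data, passing the limit was not always enough; inconclusive means probably only some replicates passing the limit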;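 further: agonist challenge used bursicon conditioned medium at about half maximal strength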
# EWS-Fli block = inhibitors of EWS/Fli oncoprotein transcriptional activity; inhibition, % at 12.6 µM; A673 NR0B1-luciferase reporter, viability-normalised; AID 651661; 0.67% of 350,000 active;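 active means mean inhibition of at least 50% after viability correction, with every replicate also passing that limit; inconclusive means mean reaches 50% but only one of two replicates passes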;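 further: firefly luciferase signal divided by Alamar Blue viability fluorescence both relative to DMSO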
# * hit, by the source's call; ? = inconclusive; / = no result shown; ! = a repeat was not active.
SMILES,GSIS activator,RAD54 inh,RAD52 anneal inh,F508del corr,LGR2 inh,EWS-Fli block
C[C@H]1CNCCN1c1ccc(N2CC[C@@H](O)C2)c(C#N)c1,/,/,-5,1,-17,3
CCOP(=O)(C(NC(=O)c1ccccc1Cl)=C(Cl)Cl)c1ccccc1 (centres undefined),/,5,/,/,/,/
O=Cc1cn(Cc2cccc([N+](=O)[O-])c2)c2ccccc12,7,/,-12,/,87*,7
COC(=O)C12OCC34C(CC5C(C)=C(O)C(=O)CC5(C)C3C(O)C1O)OC(=O)C(OC(=O)/C=C(\C)C(C)C)C24 (centres undefined),-26,/,3,-8,101*,46
C/C=C/c1ccc(C2[C@@H]3CN(Cc4cccnc4)C[C@H]2N3)cc1 (some centres undefined),-6,/,58*,0,-4,7
O=C1NC(=O)N(Cc2ccccc2)C(=O)/C1=C/C=C/c1ccco1,-28,/,-156,-5,14,65*
COC(=O)C1=C(c2ccccc2)C[C@@H]2CC[C@H]1N2C(=O)N1CCCC1,6,-1,-13,0,14,-3
COc1ccc(C#Cc2ccc([C@H]3[C@@H](CO)N4CCCCN(C(=O)Cc5cccnc5)C[C@H]34)cc2)cc1,-14,0,-7,-2,-11,-11
CC(=O)OC1C(O)C(C)OC(OC2C(OC(=O)C3CCC4C(C3)OC3(CC(OC(=O)/C=C/c5ccccc5)C(C)CO3)C43CO3)OC(C)C(O)C2OC(C)=O)C1O (centres undefined),-23,/,-14,-7,99*,36
COc1cc(N2C(=O)CC(=O)NC2=O)cc(OC)c1OC,-5,-3,-60,0,2,2
Clc1ccc(C[n+]2c(-c3ccccc3)cc(-c3ccccc3)cc2-c2ccccc2)cc1,-9,17,16,-1,9,44
CCC(COC(=O)c1cc(OC)c(OC)c(OC)c1)(c1ccccc1)N(C)C (centres undefined),-20,5,-6,9.0*!,7,3
COc1ccc(CN2C(=O)NC(=O)/C(=C\c3ccco3)C2=O)cc1,-1,-27,-177,1,-25,7
CN1CCCC1c1ccc(=O)[nH]c1 (centres undefined),12,-9,-6,0,0,-5
CCN1CCN(C(=O)Cc2ccccc2OC)CC1,12,/,-1,-1,9,0
S=C=Nc1cccc(C2(N3CCCCC3)CCCCC2)c1,-3,-13,84*,-1,-13,10
CC=Cc1ccc2n(c1=O)C[C@H]1[C@H](CO)[C@@H](C(=O)OC)[C@@H]2N1S(=O)(=O)c1ccccc1C (mixture of isomers),2,5,53*,0,6,4
COC(=O)C1=C(c2ccc(OCc3ccccc3)cc2)C[C@@H]2CC[C@H]1N2C(=O)NCCN1CCOCC1,-12,5,-2,4,-7,-6
CC1=C[C@@H]2c3cccc4[nH]cc(c34)C[C@H]2N(C)C1,-14,?,-167,7,-12,4
O=[N+]([O-])c1ccccc1-c1cc(-c2ccccc2)cc(-c2ccccc2)[n+]1Cc1ccccc1Cl,-5,/,16,-5,40,51*
CC(=NC(C)c1ccccc1)c1c(O)[nH]c(=O)[nH]c1=O (centres undefined),104*,-7,/,/,-17,/
COC(=O)C1=C(c2ccc(C(C)=O)cc2)C[C@@H]2CC[C@H]1N2C(=O)N1CCC(O)(c2ccc(Cl)cc2)CC1,-28,-3,-9,2,28,10
COc1ccc(C(C)=O)cc1CC(C(=O)c1ccc(C)cc1)N(C)C (centres undefined),14,0,-20,/,-14,-3
CC(C)c1ccc(N2C(=O)NC(=O)/C(=C\C=C\c3ccco3)C2=O)cc1,-3,/,-300,-5,-2,74*
COc1ccc(CC2c3cc(OC)c(OC)cc3CCN2C)cc1O (centres undefined),43*,-11,-4,2,-9,-4
CC1CN(c2cc([N+](=O)[O-])ccc2Cl)CC(C)N1 (centres undefined),41*,/,-2,/,-4,-12
Cc1cccc2nc(-c3ccccc3)c(-c3ccc(CN4CCC(n5c(=O)[nH]c6cc(Cl)ccc65)CC4)cc3)nc12,42*,/,-18,-2,9,8
